From PubChem BioAssay AID2284186 (EPA ToxCast)
Activity calls are given as the source filed them. Rule for the calls: active = hit-call score of the fitted dose curve at least 0.9, where 1 is the maximum; inactive = score below 0.9.

molecular target: Glucocorticoid receptor (Homo sapiens) (UniProt P04150); assay: ERF_FR_NR_hGR: Eurofins (ERF) Nuclear Receptor (NR) Radioligand Binding LeadHunter Assay for human Glucocorticoid Receptor (GR) Agonism, conducted at France lab site
Experimental: ERF_FR_NR_hGR is a biochemical, single-readout assay that uses extracted gene-proteins in a cell-free assay. Measurements were taken 6 hour after chemical dosing in a 96-well plate. See GR Human Glucocorticoid NHR Binding (Agonist Radioligand) Assay, Cerep.ERF_FR_NR_hGR is an assay component calculated from the ERF_FR_NR_hGR assay. It is designed to measure radioligand binding using a type of binding reporter as detected by scintillation counting with radiometry technology.Data from the assay component ERF_FR_NR_hGR was analyzed at the assay endpoint, ERF_FR_NR_hGR, in the positive analysis fitting direction relative to DMSO as the negative control and baseline of activity. Using a type of binding reporter, gain-of-signal activity can be used to understand changes in binding as they relate to gene NR3C1. To generalize the intended target to other relatable targets, this assay endpoint is annotated to the nuclear receptor intended target family, where the subfamily is steroidal.
Human cells are incubated for 24 hours at 4C with [3H]dexamethasone ([…]) ligand and Dexamethazone as control inhibitor. Test Sample Requirements: Minimum for 1) Screen: 60 ul of 10 mM stock -OR- 1 mg (pre-weighed) for 10 uM final testing. 2) Dose Response: 90 ul of 10 mM stock -OR- 1 mg (pre-weighed) for a top concentration at 10 uM.

Glucocorticoid receptor (Homo sapiens), sequence (P04150 whole entry, looked up): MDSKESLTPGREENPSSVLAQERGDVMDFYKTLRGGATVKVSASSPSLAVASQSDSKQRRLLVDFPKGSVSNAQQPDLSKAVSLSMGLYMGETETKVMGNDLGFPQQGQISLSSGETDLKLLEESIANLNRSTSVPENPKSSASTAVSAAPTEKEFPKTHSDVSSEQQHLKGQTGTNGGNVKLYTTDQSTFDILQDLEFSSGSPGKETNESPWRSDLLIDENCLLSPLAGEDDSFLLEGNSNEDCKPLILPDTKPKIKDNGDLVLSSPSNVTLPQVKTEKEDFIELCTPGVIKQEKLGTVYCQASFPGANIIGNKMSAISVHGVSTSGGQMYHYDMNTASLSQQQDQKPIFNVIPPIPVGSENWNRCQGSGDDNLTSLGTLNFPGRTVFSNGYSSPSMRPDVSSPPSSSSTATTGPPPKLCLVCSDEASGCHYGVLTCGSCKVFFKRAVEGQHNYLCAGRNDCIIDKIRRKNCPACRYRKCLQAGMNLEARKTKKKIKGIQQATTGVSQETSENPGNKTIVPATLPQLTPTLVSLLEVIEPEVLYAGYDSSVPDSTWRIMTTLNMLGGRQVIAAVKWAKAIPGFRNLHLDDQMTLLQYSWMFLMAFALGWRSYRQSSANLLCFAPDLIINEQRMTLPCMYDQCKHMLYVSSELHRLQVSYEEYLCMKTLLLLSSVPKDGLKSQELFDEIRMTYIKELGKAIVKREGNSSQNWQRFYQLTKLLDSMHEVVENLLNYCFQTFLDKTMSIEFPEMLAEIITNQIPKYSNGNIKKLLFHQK

Row | SMILES | AC50
1 | O=C(/C=C/c1ccc(O)cc1)CC(=O)/C=C/c1ccc(O)cc1 | 969 nM (active)
